Screening data deposited in PubChem by several laboratories.
Hits are enriched below; roughly 4.7% of the tested compounds scored in any of these assays.
CCHFV vOTU inh – blocks the CCHF virus ovarian tumor domain protease. CCHFV vOTU protease, Pep-AMC fluorescence. actives 0.55% (n = 370,000). inhibition, % at 11.5 µM; also: 0% = vehicle wells with enzyme and 100% = no enzyme wells
GDH-TPI inh – GDH-TPI coupled enzyme inhibition counter-screen; GDH-TPI coupled enzyme counterscreen, NADH absorbance; inhibition, % at 4.8 µM; actives 1.2% (n = 360,000); AID 588335;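 also: 0% = DMSO wells and 100% = wells lacking the enzyme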
RecA intein inh – inhibitors of M. tuberculosis RecA intein splicing; cell-free RecA intein splicing, fluorescence; P9WHJ3; inhibition, % (concentration not given with the values); actives 0.75% (n = 290,000); in the data active = inhibition above about 30%; inconclusive = no clear call, values can overlap the other calls;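 also: 0% = vehicle wells and 100% = reference inhibitor control wells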
FBA Mtb inh – inhibitors of M. tuberculosis fructose-bisphosphate aldolase | P9WQA3 | purified M. tuberculosis FBA, fluorescence read-out | inhibition, % at 1 µM | actives 2.3% (n = 360,000) | AID 588726; in the data active = inhibition above about 27%;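 also: 0% = vehicle and 100% = reference inhibitor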
Target sequence (P9WQA3 whole entry, looked up): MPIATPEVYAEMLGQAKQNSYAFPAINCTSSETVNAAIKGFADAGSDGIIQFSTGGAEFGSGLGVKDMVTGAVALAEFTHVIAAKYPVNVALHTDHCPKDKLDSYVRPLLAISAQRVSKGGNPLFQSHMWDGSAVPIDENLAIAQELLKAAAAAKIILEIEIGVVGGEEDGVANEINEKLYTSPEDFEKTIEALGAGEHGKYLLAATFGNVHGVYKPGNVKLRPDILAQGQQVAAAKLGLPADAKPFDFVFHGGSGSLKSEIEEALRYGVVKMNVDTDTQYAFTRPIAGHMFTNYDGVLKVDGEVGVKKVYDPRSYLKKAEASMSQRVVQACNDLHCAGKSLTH
3CLpro inhibitor – SARS-CoV 3CLpro protease inhibition. recombinant SARS-CoV 3CLpro, quenched FRET peptide cleavage. actives 0.14% (n = 290,000). P0C6X7. AID 1706. inhibition, % at 6 µM; in the data active = inhibition above about 12%
DUSP3 inh – DUSP3 (human) phosphatase inhibition. inhibition, % at 13.3 µM. recombinant VHR phosphatase, pNPP absorbance. P51452. actives 0.52% (n = 290,000); in the data active = inhibition above about 50%
Target sequence (P51452 whole entry, looked up): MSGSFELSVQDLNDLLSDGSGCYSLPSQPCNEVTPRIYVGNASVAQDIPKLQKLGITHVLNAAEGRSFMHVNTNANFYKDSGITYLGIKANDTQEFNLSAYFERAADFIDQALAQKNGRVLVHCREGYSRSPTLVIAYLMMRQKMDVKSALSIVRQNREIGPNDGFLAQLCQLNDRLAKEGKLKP
GFP chromophore – counter-screen: blocks GFP chromophore formation. shares compounds with RecA intein inh. cell-free GFP chromophore formation, fluorescence. EC50, µM. actives 83% (n = 2,100). AID 434968; call rule not given here
* marks the source's active call; other numbers are inactive results; ? = inconclusive; · = not tested or not shown. Rule as the data show it, unless noted: active = inhibition above about 30%; inactive = the rest.

SMILES | CCHFV vOTU inh | GDH-TPI inh | RecA intein inh | FBA Mtb inh | 3CLpro inhibitor | DUSP3 inh | GFP chromophore
O=C(CCl)N(c1ccc(Cl)cc1)c1c[nH]c2ccccc12 | 5.6 | 4.0 | 40.4* | -0.2 | 5.3 | 21.3 | 2.24*
Cc1[nH]nc2c1C(CC(C)C)C(C#N)=C(N)O2 (stereo unspecified) | 0.8 | 0.0 | 72.2* | 2.6 | -1.6 | -7.2 | 20.5*
CNc1snc(C)c1C(=O)OCC(=O)c1ccc(OC)c(F)c1 | 2.0 | 1.4 | · | -0.9 | · | · | ·
Cc1cc(Cl)ccc1OCC(=O)Nc1ccc(CN2CCOCC2)cc1 | 1.6 | 1.4 | -4.2 | -0.2 | -1.4 | 20.8 | ·
COc1ccccc1C(=O)NCCC(=O)NNC(=O)Cn1ccc(C(F)(F)F)n1 | 6.1 | 10.1 | -5.5 | 2.1 | · | · | ·
COc1ccccc1-c1cc(C(F)(F)F)nc(S(C)(=O)=O)n1 | 3.1 | 4.4 | 50.2* | -12.0 | -0.8 | -2.5 | 31.2*
CN1CCN(c2nc(-c3ccco3)cc(C(F)(F)F)n2)CC1 | · | 7.5 | -0.9 | 1.2 | 2.1 | 6.2 | ·
Cc1c(CC(=O)N2CCN(C(=O)C3COc4ccccc4O3)CC2)c(=O)oc2cc(O)c(Cl)cc12 (stereo unspecified) | -384.8 | 25.2 | -216.8 | · | 0.2 | -5.9 | ·
COc1ccc(Cl)cc1S(=O)(=O)NC(C)C(=O)NCc1ccc2c(c1)OCO2 (stereo unspecified) | -1.4 | 13.3 | 0.2 | 1.8 | -0.3 | 18.7 | ·
O=C(c1ccc(N2CCN(CCO)CC2)nc1)N1CCOCC1 | -7.4 | -0.3 | 37.4* | -3.2 | 1.7 | -4.8 | >38
COc1ccc(C(=O)C2C(c3ccc(-c4ccccc4[N+](=O)[O-])o3)NC(=O)NC2(O)C(F)(F)F)cc1 (stereo unspecified) | 0.6 | 4.0 | 64.5* | 4.7 | -0.1 | 27.7 | 32.3*
Cc1nn(-c2ccccc2)c(C)c1/C=N\N1CCN(Cc2ccccc2Cl)CC1 | 1.9 | · | · | · | · | · | ·
Cc1ccc(C(=O)N/N=C\c2ccc(-c3ccc([N+](=O)[O-])cc3)o2)cn1 | -9.5 | 16.2 | -2.8 | -6.4 | 1.5 | 13.1 | ·
Cc1nn(-c2ccccc2)c2c1C(c1ccc(F)cc1F)C(C#N)=C(N)O2 (stereo unspecified) | 5.9 | -4.7 | 50.4* | 1.9 | 5.5 | -1.0 | 3.9*
O=C([C@H]1O[C@@H](n2ccc(=O)[nH]c2=O)[C@H](O)[C@@H]1O)N1CCC(F)(F)CC1 | 11.7 | · | · | -1.4 | · | · | ·
O=C1CCCC2=C1C(c1ccc3c(c1)OCO3)c1c([nH]n(-c3ccccc3)c1=O)N2 (stereo unspecified) | 6.0 | 37.2* | 74.2* | -4.2 | 0.3 | 8.1 | 13.6*
COc1ccc(N(C(=O)CCl)C(C(=O)NCCc2ccccc2)c2cccs2)cc1Cl (stereo unspecified) | 12.4 | 7.0 | 76.6* | -2.6 | 3.9 | 4.1 | 0.955*
CC[C@@H](CCCc1ccccc1OC)CCS(=O)(=O)C(C)(C)C | 6.8 | · | · | · | · | · | ·
COc1ccccc1-c1cc(C(F)(F)F)nc(S(=O)(=O)CCCC(=O)N2CCCCC2C)n1 (stereo unspecified) | 6.9 | 9.9 | 56.2* | 2.9 | 3.4 | 25.0 | 7.21*
Cc1nn(Cc2ccccc2)c2c1C(c1cccnc1)C(C#N)=C(N)O2 (stereo unspecified) | -4.9 | 8.2 | 72.7* | -1.7 | 1.9 | -14.9 | 12.8*
O=C(NCc1ccccc1)/C(=C\c1ccc(F)cc1)NC(=O)c1ccco1 | -3.1 | 12.4 | · | -3.7 | · | · | ·
CC(/C=C/c1ccc(N(C)C)cc1)=N/N=C1/NC(=O)CC(C(=O)Nc2ccc(Cl)cc2)S1 (stereo unspecified) | 11.8 | 26.6 | -3.9 | -7.6 | -4.2 | 37.2 | ·
CCN(CC)CCN1C(=O)C(O)=C(C(C)=O)C1c1ccccc1[N+](=O)[O-] (stereo unspecified) | 16.8 | 3.5 | 76.7* | -1.2 | 1.4 | 18.8 | 7.79*
O=C(O)C1=NN(c2cc(Cl)c(S(=O)(=O)O)cc2Cl)C(=O)C1 | 9.3 | 13.2 | · | 4.0 | · | · | ·
COC1(OC)C(/C=C/c2ccc(C)cc2)C(C#N)(C#N)C1(OC)OC (stereo unspecified) | -10.9 | 1.2 | 58.7* | -7.7 | 2.2 | · | >38
SMILES | CCHFV vOTU inh | GDH-TPI inh | RecA intein inh | FBA Mtb inh | 3CLpro inhibitor | DUSP3 inh | GFP chromophore
C/C(CC(=O)Nc1cc(C)ccn1)=N\NC(=O)c1cccc(C)c1 | 9.0 | 2.2 | 70.1* | 7.3 | -1.2 | -8.5 | 18.2*
CCCc1nn(C)c2c1C(c1cccnc1)C(C#N)=C(N)O2 (stereo unspecified) | 3.4 | -2.1 | 59.7* | 0.7 | 6.2 | 19.7 | 24*
CCc1ccc(OCC(=O)N/N=C2\CC(=O)c3ccccc32)cc1 | · | 11.9 | 53.0* | -0.6 | -7.0 | 47.5 | 8.83*
COC(=O)c1ccc(C(c2c(C)[nH][nH]c2=O)c2c(C)[nH][nH]c2=O)cc1 | -6.2 | 2.9 | 94.6* | -0.2 | 0.6 | 10.4 | 1.42*
COCCn1cc(C(=O)NCc2cccs2)c2c3ccccc3n(C)c2c1=O | -28.2 | 11.6 | 6.6 | 23.2 | -7.9 | 10.7 | ·
Cc1noc(C)c1NC(=O)N(C)C[C@H]1OCc2cnnn2CCCC(=O)N([C@H](C)CO)C[C@H]1C | 4.3 | · | · | -0.7 | · | · | ·
CCCc1[nH]nc2c1C(c1cccc(OC(=O)c3ccco3)c1)C(C#N)=C(N)O2 (stereo unspecified) | -6.8 | 4.9 | 58.9* | -1.6 | 1.2 | 9.7 | 17.8*
COc1ccc(NC(=O)CN2CCc3ccccc3C2)c([N+](=O)[O-])c1 | -6.2 | 1.5 | · | 0.9 | 5.1 | 4.9 | ·
COc1ccc(C(c2c(C)[nH]n(-c3ccccc3)c2=O)c2c(C)[nH]n(-c3ccccc3)c2=O)cc1OC | 84.2* | -3.8 | 98.4* | -2.7 | 4.7 | 11.9 | 1.27*
Cc1nn(-c2ccccc2)c2c1C(c1ccccc1)C(C#N)=C(N)O2 (stereo unspecified) | 14.2 | 6.0 | 54.1* | 1.6 | 7.9 | 10.0 | 28.9*
O=C(O)c1ccccc1-c1ccccc1C(=O)Nc1ccc(-c2nc3cc(Cl)ccc3o2)cc1 | 7.0 | 29.7 | 35.7* | 25.4 | 5.3 | 25.7 | 16.9*
O=C(Cc1cc(=O)[nH][nH]1)N/N=C/c1c(Cl)cccc1Cl | 5.9 | 3.8 | 69.9* | -2.5 | 1.9 | -12.5 | 12.2*
COc1ccccc1-n1nnnc1SCC(=O)NC1CCCCC1 | -0.5 | -7.5 | -5.4 | 0.6 | -2.4 | 35.3 | ·
Cc1ccc(S(=O)(=O)N2[C@@H](c3ccc(Cl)cc3)C(C(=O)O)=CC[C@H]2c2ccc(C(C)C)cc2)cc1 | 27.4 | 9.7 | · | -0.5 | · | · | ·
CC(C)N(C)c1ncnc2c1ncn2[C@H]1CN(Cc2cccs2)C[C@@H](CO)O1 | -12.8 | 0.9 | · | 3.2 | · | · | ·
C=Cc1ccc(C(=O)N2CCC(n3nnc4ncccc43)CC2)cc1 | -7.8 | · | · | · | · | · | ·
CC(=O)Nc1ccc(OC(=O)c2ccco2)cc1 | 29.4 | 11.7 | 32.7* | 2.7 | -1.8 | 5.1 | >38
COc1ccc(NC(=O)Cn2ncc(Cl)c(Cl)c2=O)cc1S(=O)(=O)N1CCOCC1 | 0.0 | 13.2 | 43.2* | 1.2 | 0.7 | 2.9 | 30.5*
